# Experimental data published in PubChem BioAssay (NCATS).
# Results filed as inconclusive are left out. A number with no mark means an inactive call. The source made the active and inactive calls. Calls follow the shape of the dose curve; as a rule, active = well fitted inhibition curve with a large enough effect; inconclusive = small, poorly fitted or top-dose-only effect; inactive = flat fitted curve, though single readings scatter.
# Test system: WaGa
# Assay: qHTS assay to identify novel small-molecules to repurpose for Merkel cell carcinoma treatment (AID 1296009); also: nearly all actives have a fitted effect of over 60% in size
# Details: MCC and control cell lines, CellTiter-Glo viability, 72 h; series mostly up to 46 µM; activity change, negative = cytotoxicity: at the top concentration
# Procedure, shortened: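 Cell viability measured by CellTiter-Glo following 72 hr compound treatment at 37 degree celsius, with NPC and MIPE libraries tested in 8- and 11-point concentration series.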
# % is scaled to controls: 0 for no effect and ±100 for the full control effect; potency is read from the fitted curve at half-maximal effect.
SMILES,"activity change, negative = cytotoxicity [%]",Potency
O=S(=O)(F)Cc1ccccc1,-4.84,–
COC1=CC(C)=C[C@@H](C)[C@@H](O)[C@@H](C)CC(C)=CC=C[C@H](OC)[C@H]([C@@H](C)[C@@H](O)[C@H](C)[C@@]2(O)C[C@@H](O)[C@H](C)[C@@H](C(C)C)O2)OC1=O,–,118 nM (active)
c1ccc2c(CN3CCNCC3)cccc2c1,0.64,–
CC(C)[C@H]1C(=O)N[C@H](CO)Cc2c[nH]c3cccc(c23)N1C,-2.28,–
O=C1CCC[C@@H]2[C@H]3CCCN4CCC[C@@H](CN12)[C@@H]34,-3.81,–
COc1ccc(CC2NCCc3cc(OC)c(OC)cc32)cc1OC (centres undefined),-5.62,–
O=S(=O)(CC1CS1)c1ccc(Oc2ccccc2)cc1 (centres undefined),–,20900 nM (active)
COc1ccc2c(c1)CN(C)CC2c1ccc(Cl)c(Cl)c1 (centres undefined),-13.4,–
CC(=Cc1csc(C)n1)[C@@H]1C[C@H]2O[C@]2(C)CCC[C@H](C)[C@@H](O)[C@@H](C)C(=O)C(C)(C)[C@@H](O)CC(=O)O1,-46.7,–
CN(C)[C@@H]1C(=O)C(C(N)=O)=C(O)[C@@]2(O)C(=O)C3=C(O)c4c(O)cccc4[C@@](C)(O)[C@H]3[C@H](O)[C@@H]12,-6.94,–
CCN1C[C@]2(OC(=O)c3ccccc3NC(C)=O)CC[C@H](OC)[C@@]34[C@H]5CC6[C@@H](OC)C[C@](O)(C(C[C@@H]23)[C@@H]14)[C@@]5(O)[C@@H]6OC,6.39,–
CO[C@H]1CCC(O[C@H]2C[C@H]([C@]3(C)CC[C@]4(C[C@H](O)[C@@H](C)[C@@H]([C@@H](C)C=C(C)C(=O)[C@H](C)C[C@H](C)C(=O)O)O4)O3)O[C@]3(O[C@@H]([C@H]4O[C@@](O)(CO)[C@H](C)C[C@H]4C)C[C@H]3C)[C@H]2C)O[C@H]1C (some centres undefined),–,935 nM (active)
COc1ccc(C(=O)c2c(C)n(CCN3CCOCC3)c3cc(I)ccc23)cc1,-19.5,–
NC1CC1c1ccccc1 (centres undefined),-9.04,–
